# Screening results (PubChem BioAssay)
# HP1b binding inh: HTS for Inhibitors of HP1-beta Chromodomain Interactions with Methylated Histone Tails; Chromobox protein homolog 1 (Homo sapiens), P83916; AlphaScreen HP1-beta / biotin-H3K9me3 peptide binding; Potency, µM (titrated, usually from 114 µM), for the others: at the top dose activity change, negative = inhibition, most hits filed as inhibitors; actives 0.56% (n = 390,000); AID 540317, 2011; further: nearly all actives have a fitted effect of over 70% in size
# Target sequence (P83916 whole entry, looked up): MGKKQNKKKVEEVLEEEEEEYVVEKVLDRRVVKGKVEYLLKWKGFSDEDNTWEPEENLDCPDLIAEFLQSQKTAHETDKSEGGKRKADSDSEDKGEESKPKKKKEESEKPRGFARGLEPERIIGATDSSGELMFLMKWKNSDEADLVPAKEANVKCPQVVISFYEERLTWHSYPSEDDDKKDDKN
#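 Compound inhibition of the preformed complex between 50 nM HP1-beta and 50 nM biotinylated H3K9me3 peptide was read by AlphaScreen. Buffer was PBS pH 7.4 with 0.01% Tween-20. Incubations ran 30 min at room temperature, with 10 ug/mL donor/acceptor beads.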
# G9a block: qHTS Assay for Inhibitors of Histone Lysine Methyltransferase G9a; Histone-lysine N-methyltransferase EHMT2 (Homo sapiens), Q96KQ7; G9a H3K9 monomethylation, AlphaScreen, 2 h; Potency, µM (highest dose often 102 µM), for inactives: at the highest dose activity, negative = inhibition, usual class: inhibitors; actives 8.8% (n = 350,000); further: on the % scale 0 is the no-effect control and ±100 the full control effect; nearly all actives have a fitted effect of over 75% in size
# Target sequence (Q96KQ7 913-1193 limits assumed): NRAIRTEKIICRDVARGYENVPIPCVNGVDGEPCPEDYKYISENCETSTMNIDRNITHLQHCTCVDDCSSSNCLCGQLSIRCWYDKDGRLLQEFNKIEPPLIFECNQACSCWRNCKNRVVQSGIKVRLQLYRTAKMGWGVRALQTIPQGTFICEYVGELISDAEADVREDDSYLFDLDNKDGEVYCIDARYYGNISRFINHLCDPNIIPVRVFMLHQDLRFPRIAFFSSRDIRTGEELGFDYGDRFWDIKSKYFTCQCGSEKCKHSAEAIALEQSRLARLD
#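 Signal arises when biotinylated H3K9 peptide, once monomethylated, bridges streptavidin donor and antibody-captured acceptor beads. Enzyme at 20 nM was preincubated 15 min with test compounds; peptide 500 nM and SAM 20 uM then reacted for 2 h.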
# Sfp PPTase inh: qHTS Assay for Inhibitors of Bacillus subtilis Sfp phosphopantetheinyl transferase (PPTase); Potency, µM, for the others: largest response in the series, negative = inhibition, actives largely listed as inhibitors; actives 3.5% (n = 310,000); AID 1490, 2009; Biochemical Sfp PPTase activity, qHTS;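 further: the enzyme is Sfp with the accession as filed and its product quenches rhodamine fluorescence; 0% = enzyme reaction without inhibitor and -100% = no enzyme wells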
#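 With Hepes-Na pH 7.6 buffer containing 10 mM MgCl2, Sfp (15 nM) modified BHQ-2-YbbR (12.5 uM) using rhodamine-CoA (5 uM). Two reads 30 minutes apart at 525/598 nm yielded each well's rate.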
# BAZ2B inh: qHTS Assay for Inhibitors of BAZ2B; Bromodomain adjacent to zinc finger domain protein 2B (Homo sapiens), Q9UIF8; AlphaScreen BAZ2B-H3K14Ac peptide displacement; Potency, µM (titrated, usually from 114 µM), for inactives: top-dose activity change, negative = inhibition, usual class: inhibitors; actives 4.4% (n = 360,000); further: on the % scale 0 is the no-effect control and ±100 the full control effect; nearly all actives have a fitted effect of over 60% in size
#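 In this displacement format the biotinylated H3(5-23) peptide acetylated at Lys14 serves as ligand at 50 nM, with BAZ2B at 50 nM in PBS pH 7.4 containing 0.01% Tween-20. Donor and acceptor beads are 10 ug/mL final.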
# JMJD2A Tudor inh: qHTS Assay for Inhibitors of JMJD2A-Tudor Domain | AlphaScreen JMJD2A-Tudor / H3K4me3 peptide binding | Potency, µM (titrated, usually from 114 µM), inactives show top-dose activity change, negative = inhibition, most hits filed as inhibitors | actives 4.4% (n = 390,000) | AID 504339, 2011; further: on the % scale 0 is the no-effect control and ±100 the full control effect; nearly all actives have a fitted effect of over 50% in size
# L3MBTL1 inh: qHTS Assay for the Inhibitors of L3MBTL1; Lethal(3)malignant brain tumor-like protein 1 (Homo sapiens), Q9Y468; AlphaScreen L3MBTL1–H3K9me1 peptide binding; Potency, µM (top dose mostly 57.1 µM), inactives show at the highest dose activity, negative = inhibition, usual class: inhibitors; actives 0.66% (n = 230,000); further: on the % scale 0 is the no-effect control and ±100 the full control effect; nearly all actives have a fitted effect of over 60% in size
#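 L3MBTL1 50 nM + b-AHA-H3(1-15)K9me1 75 nM, 30 min RT; compound added, 30 min RT; streptavidin donor/Ni-chelate acceptor beads 10 ug/mL each final, 30 min RT dark; AlphaScreen read.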
# * hit, by the source's call; ? = inconclusive; · = not tested or not shown; [ ] = remark or other dose. Rows were chosen to be rich in hits. Some 12% of all compounds tested hit in one or more screens of this group. The call rests on the fitted dose curve; in most records, active means well fitted curve in the direction sought with a large enough effect; inconclusive means small, poorly fitted or top-dose-only effect, or another doubt; inactive means no such curve, though single readings can be large; an effect the other way counts as inactive or inconclusive. Potency means the concentration at half of the fitted maximal effect.
SMILES,HP1b binding inh,G9a block,Sfp PPTase inh,BAZ2B inh,JMJD2A Tudor inh,L3MBTL1 inh
CCc1ccc(C2NC(=S)NC3=C2C(=O)N(c2ccccc2OC)C(c2ccc(CC)cc2)N3)cc1 (stereo not given),18%,-43%[59 µM],-12%,?,-23%,·
O=C(c1cccc(-n2cccc2)c1)N1CCN(S(=O)(=O)c2ccccc2)CC1,13µM*,5%[2.33 µM],·,8.9µM*,5.6µM*,4.5µM*
Nc1nc(=S)c2n[nH]nc2[nH]1,46%,·,·,·,18µM*,·
C=C(CN(C)C)C(=O)c1cc(C)ccc1C,35µM*,·,·,·,89µM*,·
Cc1nnc(SCC(=O)Nc2ccccc2NC(=O)CSc2nnc(C)s2)s1,7%,-1%[59 µM],17%,-4%,-2%,·
Cn1c(N)c(C(=O)Nc2ccc3ccccc3c2)sc1=S,-21%,7.1µM*,14µM*,0%,-18%,13%
OC(CNCc1ccco1)Cn1c2ccc(Br)cc2c2cc(Br)ccc21 (stereo not given),8%,-1%[59 µM],20µM*,-35%,-23%,·
COc1ccc(C2=Nn3c(nnc3-c3ccccc3C)SC2)cc1,·,·,45µM*,·,-17%,·
CCCCC1=CC2=C(c3ccco3)C(=O)C(C)(OC(=O)c3cccs3)C(=O)C2=CO1 (stereo not given),·,·,-17%,·,·,·
C=CCNC(=S)NS(=O)(=O)c1cccs1,-11%,18µM*,22µM*,-24%,-28%,-2%
CCCSS/C(CCO)=C(/C)N(C=O)Cc1cnc(C)nc1N,·,?,56µM*,·,·,·
O=C(O)CSc1nnc(-c2ccc(S(=O)(=O)N3CCCC3)cc2)n1Cc1ccco1,23%,56µM*,32µM*,-5%,-35%,-9%
Nc1ccc(N2CCCCCC2)cc1,·,3.5µM*,8.9µM*,32µM*,·,18µM*
NC(N)=NCCC[C@H](NC(=O)CNC(=O)c1ccccc1)C(=O)Nc1cc(C(F)(F)F)ccc1Cl,·,·,·,·,-30%,·
Cc1ccccc1OCCSc1nc2ccc(NC(=O)c3cccs3)cc2s1,28%,11%[59 µM],·,2%,-1%,·
COc1ccccc1OCC(=O)Nc1c(C(=O)c2ccc(F)cc2)oc2ccccc12,17%,-3%[59 µM],·,-1%,-5%,·
COc1ccc(CCNC(=O)CSc2ccc(-c3ccco3)nn2)cc1,16%,-51%,-61%,?,-26%,·
Cc1ccc(N(C)C(=O)Cn2nc(Cc3ccncc3)c3ccccc3c2=O)cc1C,46%,-1%[59 µM],·,-12%,-8%,·
COc1cccc(N2CCN(Cc3cccnc3)CC2)c1,56µM*,14µM*,-24%,40µM*,3.2µM*,-8%
O=C(NCc1n[nH]c(=S)n1-c1cccc(C(F)(F)F)c1)c1ccc(S(=O)(=O)N2CCCCC2)cc1,29%,8.9µM*,?,-14%,-11%,·
Cc1cc(C)c(NC(=O)COCc2cc(-c3cccs3)on2)c(C)c1,15%,-9%[59 µM],·,1%,4%,·
N#CCCn1c(=O)cnc2cnc(Oc3ccccc3)nc21,·,7%[0.501 µM],21%,·,·,·
O=C(Cc1ccc(Cl)cc1)NCC(c1cccs1)S(=O)(=O)c1ccc(F)cc1 (stereo not given),35%,5%[59 µM],·,-3%,-15%,·
CSc1ccc(C=NNc2ccc(S(=O)(=O)Nc3ccccc3C(=O)O)cc2[N+](=O)[O-])cc1,20µM*,·,·,·,20µM*,20µM*
O=C(Nc1nnc(SCCC2OCCO2)s1)C1CC(=O)N(c2ccccc2)C1 (stereo not given),31%,22µM*,-17%,-24%,-14%,·
SMILES,HP1b binding inh,G9a block,Sfp PPTase inh,BAZ2B inh,JMJD2A Tudor inh,L3MBTL1 inh
Cn1c(SCc2cccc(Br)c2)nnc1-c1ccccn1,31%,19%[12.7 µM],4%,?,-2%,-9%
NC(=O)CC(NC(=O)c1cccc(Br)c1)c1ccc(N2CCN(c3ccc(F)cc3)CC2)c([N+](=O)[O-])c1 (stereo not given),-10%,45µM*,11%,?,?,-6%
Cc1cc(=O)[nH]c(N/N=C/c2ccc(O)c(O)c2)n1,10%[57 µM],1%,?,4%,2.8µM*,·
CCCN1CCC(=NNc2ccc(C(=O)O)cc2)CC1,23%,7.9µM*,?,?,-24%,2%
O=C(C[n+]1ccc(C(=O)N/N=C/c2ccc(Cl)cc2Cl)cc1)c1ccccc1,22%,50µM*,-9%,-9%,?,·
CCN(c1ccccc1)S(=O)(=O)c1ccc(C(=O)N(CCCN(C)C)c2nc3c(C)cccc3s2)cc1,-19%,·,-15%,28µM*,45µM*,·
COc1ccc(OC)c(-c2nnc(NC(=O)C(C)Sc3nncn3C)s2)c1 (stereo not given),34%,32µM*,?,-5%,1%,5%
O=C(C(c1ccccc1)c1ccccc1)N1CCN(CCN2C(=O)c3cccc4cccc(c34)C2=O)CC1,-4%,-14%,5%,-24%,?,0%
CN1/C(=C\C(=O)Nc2ccc(Cl)cc2)C(C)(C)c2ccccc21,19%,?,9%,-32%,-33%,-12%
O=C1CC(SC2=NCCS2)C(=O)N1c1ccc(Br)cc1 (stereo not given),53%,45µM*,18%,-3%,6%[57.1 µM],4%
CN1CCN(c2ccc(S(=O)(=O)N3CCCCC3)cc2NC(=O)Cc2c(F)cccc2Cl)CC1,-6%,45µM*,·,-7%,-24%,-9%
COc1cccc(-n2c(N)c(C#N)c3ccc([N+](=O)[O-])cc3c2=O)c1,·,10%,15%,3%,·,6%
CCOC(=O)C1CCC(CN(Cc2c(Cl)cccc2Cl)S(=O)(=O)c2ccc(F)cc2)CC1 (stereo not given),2%,7%[59 µM],·,12%,-2%,·
O=[N+]([O-])c1ccc(/C=N/N2CCN(c3ccncc3S(=O)(=O)N3CCCCC3)CC2)cc1,4%,22%[59 µM],9%,0%,-24%,-5%
CCN1CCC(=NNC(=O)c2ccco2)CC1,72%,45µM*,-18%,7%,5%[11.4 µM],·
COc1ccc(NC(=O)CSc2ccccn2)cc1OC,27%,-45%[59 µM],0%,-12%,-4%,·
